In publication PMC5700166 one finds binding signal data, which are given here for 16 sequences.

Residue numbers refer to the chain shown, from its start.

Holding throughout (experiment): protein-binding microarray (PBM); PBM: ~300 nM protein, 6 mM HEPES pH 7.8, 80 mM KCl, 0.5 mM EDTA, 0.5 mM EGTA, 6% glycerol, 35 ng/ul poly-dIdC, 1% milk, 1 h, room temperature; Ap Aiptasia and Nv Nematostella (sea anemones) / Co Capsaspora / Aq Amphimedon (sponge) / Dm Drosophila / Hu human; RHD is the Rel homology domain; high values mean tight binding
Details in all cases: dsDNA, one strand shown

Experiment [1] concerns the target T1, GST-Nv-NF-kB (Cys allele) (Nematostella vectensis, UniProt E5G601 2-411).
T1 sequence: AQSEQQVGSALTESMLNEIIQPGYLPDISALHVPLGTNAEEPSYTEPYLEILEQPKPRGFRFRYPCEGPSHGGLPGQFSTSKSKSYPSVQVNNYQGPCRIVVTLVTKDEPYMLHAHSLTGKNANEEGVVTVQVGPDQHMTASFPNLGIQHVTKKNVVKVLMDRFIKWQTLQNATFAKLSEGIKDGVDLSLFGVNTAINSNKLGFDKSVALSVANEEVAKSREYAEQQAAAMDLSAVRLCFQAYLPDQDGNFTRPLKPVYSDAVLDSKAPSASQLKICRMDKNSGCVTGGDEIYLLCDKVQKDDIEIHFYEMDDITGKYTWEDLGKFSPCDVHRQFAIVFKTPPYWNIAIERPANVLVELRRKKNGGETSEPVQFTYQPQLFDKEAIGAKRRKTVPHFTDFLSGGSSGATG

Experiment [2] addresses T2, GST-Nv-NF-kB (Ser allele) (Nematostella vectensis, UniProt A7UNT2 2-411).
T2 sequence: T1 sequence with Q21R, C66S, S207N, E215Q, V217A, E225K, A268E, D399E

Experiment [3] addresses T3, GST-Co-NF-kB (Capsaspora owczarzaki, UniProt F1ARL5 200-546).
T3 sequence: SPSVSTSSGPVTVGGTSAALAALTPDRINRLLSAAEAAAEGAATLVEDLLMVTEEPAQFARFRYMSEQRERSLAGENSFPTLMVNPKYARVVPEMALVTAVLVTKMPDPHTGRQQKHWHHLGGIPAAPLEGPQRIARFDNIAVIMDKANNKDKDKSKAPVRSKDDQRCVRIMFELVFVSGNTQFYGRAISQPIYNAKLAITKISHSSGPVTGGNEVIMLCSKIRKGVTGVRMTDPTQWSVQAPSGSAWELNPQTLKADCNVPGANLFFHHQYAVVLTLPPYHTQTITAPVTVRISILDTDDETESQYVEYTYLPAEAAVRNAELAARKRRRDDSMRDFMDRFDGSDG

Experiment [4] deals with T4, GST-Dm-Relish (Drosophila melanogaster, UniProt Q94527 99-473).
T4 sequence: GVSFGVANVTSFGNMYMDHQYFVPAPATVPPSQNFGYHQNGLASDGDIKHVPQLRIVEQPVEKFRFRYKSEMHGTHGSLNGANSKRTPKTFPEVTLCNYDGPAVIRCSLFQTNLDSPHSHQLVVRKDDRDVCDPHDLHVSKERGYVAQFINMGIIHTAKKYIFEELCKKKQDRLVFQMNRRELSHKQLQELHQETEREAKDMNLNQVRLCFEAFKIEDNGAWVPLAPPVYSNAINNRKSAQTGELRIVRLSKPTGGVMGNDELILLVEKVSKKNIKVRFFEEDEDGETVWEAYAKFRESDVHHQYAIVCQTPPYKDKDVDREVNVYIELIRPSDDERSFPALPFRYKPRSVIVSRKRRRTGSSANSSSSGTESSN

For experiment [5], the target named is T5, GST-Aq-NF-kB (Amphimedon queenslandica, UniProt A9Y5G7 2-389).
T5 sequence: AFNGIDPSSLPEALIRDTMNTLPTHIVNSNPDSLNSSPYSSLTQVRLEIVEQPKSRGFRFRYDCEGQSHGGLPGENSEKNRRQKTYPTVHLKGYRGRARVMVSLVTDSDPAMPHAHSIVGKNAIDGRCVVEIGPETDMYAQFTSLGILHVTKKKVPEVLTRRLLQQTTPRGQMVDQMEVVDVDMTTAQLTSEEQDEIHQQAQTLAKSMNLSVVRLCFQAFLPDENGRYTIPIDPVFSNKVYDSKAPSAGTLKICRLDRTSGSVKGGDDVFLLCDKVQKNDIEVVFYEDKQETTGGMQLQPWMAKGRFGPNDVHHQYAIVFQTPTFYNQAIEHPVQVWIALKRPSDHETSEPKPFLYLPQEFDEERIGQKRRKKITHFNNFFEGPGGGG

For experiment [6], the target named is GST-Hu-p50 (Homo sapiens, UniProt P19838 7-356).
The target in experiment [7] is T6, GST-Ap-NF-kB RHD (Exaiptasia pallida (Aiptasia), UniProt A0A913YAJ5 2-422).
T6 sequence: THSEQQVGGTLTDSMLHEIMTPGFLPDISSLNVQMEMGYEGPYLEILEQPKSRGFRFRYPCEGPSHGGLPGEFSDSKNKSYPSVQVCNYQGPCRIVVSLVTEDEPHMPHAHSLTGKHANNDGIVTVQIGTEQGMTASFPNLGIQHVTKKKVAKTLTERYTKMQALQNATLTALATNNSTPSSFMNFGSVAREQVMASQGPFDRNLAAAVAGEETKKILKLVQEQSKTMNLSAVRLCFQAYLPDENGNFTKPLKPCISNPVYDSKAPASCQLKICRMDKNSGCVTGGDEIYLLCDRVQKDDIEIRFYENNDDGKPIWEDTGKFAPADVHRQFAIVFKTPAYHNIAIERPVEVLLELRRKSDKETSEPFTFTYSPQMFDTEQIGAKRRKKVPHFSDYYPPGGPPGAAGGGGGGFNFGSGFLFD

Sequence of GST-Hu-p50 (P19838 7-356): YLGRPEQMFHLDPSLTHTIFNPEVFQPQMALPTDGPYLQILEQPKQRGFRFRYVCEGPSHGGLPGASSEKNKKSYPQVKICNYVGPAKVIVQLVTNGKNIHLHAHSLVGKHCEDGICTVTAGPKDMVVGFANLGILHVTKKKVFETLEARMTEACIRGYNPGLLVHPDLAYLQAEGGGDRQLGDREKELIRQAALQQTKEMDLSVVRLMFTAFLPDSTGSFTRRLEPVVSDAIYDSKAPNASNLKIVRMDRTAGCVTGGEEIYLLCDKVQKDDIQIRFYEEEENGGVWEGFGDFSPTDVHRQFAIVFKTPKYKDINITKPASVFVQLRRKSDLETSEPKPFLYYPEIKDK

Regarding “CCGATTAACATCATTCCCGGAAATGATGTTAATCGGGTCTTGATTCGCTTGACGCTGCTG”, the binding signal in experiment [1] amounted to 3.35 z-score; in experiment [2], 2.61 z-score; in experiment [3] it was 2.37 z-score; in experiment [4], 1.05 z-score; in experiment [5] it was 2.67 z-score; in experiment [6], 1.79 z-score.
“CCGATTAACATCAAATTTTCCGGTGATGTTAATCGGGTCTTGATTCGCTTGACGCTGCTG”: the binding signal in experiment [2] stood at 1.67 z-score; in experiment [4] it was 1.54 z-score; in experiment [5] it was 2.04 z-score; in experiment [6] it was 1.95 z-score.
In the case of “CCGATTAACATCAAAAAAGTCCGTGATGTTAATCGGGTCTTGATTCGCTTGACGCTGCTG”, the binding signal in experiment [1] amounted to 1.12 z-score; in experiment [4], 4.7 z-score; in experiment [5], 3.69 z-score; in experiment [6], 1.4 z-score.
In the case of “CCGATTAACATCAAGAATTTTCCTGATGTTAATCGGGTCTTGATTCGCTTGACGCTGCTG”, the binding signal is 1.03 z-score in experiment [2], 1.12 z-score in experiment [5] and 1.25 z-score in experiment [6].
Turning to “CCGATTAACATCACCGGAAATTCTGATGTTAATCGGGTCTTGATTCGCTTGACGCTGCTG”, the binding signal in experiment [1] was 1.22 z-score; in experiment [2] it was 1.39 z-score; in experiment [4], 1.78 z-score; in experiment [5] it was 2.51 z-score; in experiment [6], 2.29 z-score.
“CCGATTAACATCAAAATTTGCCCTGATGTTAATCGGGTCTTGATTCGCTTGACGCTGCTG”: the binding signal in experiment [2] is 1.28 z-score; in experiment [3] it was 1.18 z-score; in experiment [5], 1.61 z-score; in experiment [6] it was 1.54 z-score.
“CCGATTAACATCACCAAAATTCCTGATGTTAATCGGGTCTTGATTCGCTTGACGCTGCTG”: the binding signal in experiment [2] worked out at 1.17 z-score; in experiment [4] it was 1.01 z-score; in experiment [5], 1.17 z-score; in experiment [6] it was 1.51 z-score.
In the case of “CCGATTAACATCAAGGTTTTTCCTGATGTTAATCGGGTCTTGATTCGCTTGACGCTGCTG”, the binding signal in experiment [2] came to 1.62 z-score; in experiment [4] it was 3.17 z-score; in experiment [5] it was 2.97 z-score; in experiment [6], 1.61 z-score.
With “CCGATTAACATCAGGGAGTACACTGATGTTAATCGGGTCTTGATTCGCTTGACGCTGCTG”, the binding signal amounted to 1.96 z-score in experiment [7]; 1.03 z-score in experiment [3]; 1.58 z-score in experiment [4]; 1.84 z-score in experiment [5]; 1.1 z-score in experiment [6].
With “CCGATTAACATCAGTTTCCCAAATGATGTTAATCGGGTCTTGATTCGCTTGACGCTGCTG”, the binding signal in experiment [1] was found to be 2.56 z-score; in experiment [2] it was 3.42 z-score; in experiment [3], 2.19 z-score; in experiment [4], 1.2 z-score; in experiment [5], 1.17 z-score; in experiment [6] it was 1.81 z-score.
With “CCGATTAACATCAGTGGGAAACATGATGTTAATCGGGTCTTGATTCGCTTGACGCTGCTG”, the binding signal in experiment [1] was 1.93 z-score; in experiment [2] it was 1.79 z-score; in experiment [3], 3.12 z-score; in experiment [5] it was 2.03 z-score; in experiment [6] it was 1.25 z-score.
In the case of “CCGATTAACATCAAAAAATTTCCTGATGTTAATCGGGTCTTGATTCGCTTGACGCTGCTG”, the binding signal was found to be 1.31 z-score in experiment [2], 2.34 z-score in experiment [4], 2.22 z-score in experiment [5] and 2.27 z-score in experiment [6].
As to “CCGATTAACATCAAAAAATTTTCTGATGTTAATCGGGTCTTGATTCGCTTGACGCTGCTG”, the binding signal was found to be 1.98 z-score in experiment [2], 2.72 z-score in experiment [4], 1.49 z-score in experiment [5] and 2.15 z-score in experiment [6].
On to “CCGATTAACATCAAGGGCTTTCCTGATGTTAATCGGGTCTTGATTCGCTTGACGCTGCTG”, for which the binding signal is 1.28 z-score in experiment [7], 2.98 z-score in experiment [4], 3.6 z-score in experiment [5] and 1.47 z-score in experiment [6].
As for “CCGATTAACATCAGTTGGGAAAATGATGTTAATCGGGTCTTGATTCGCTTGACGCTGCTG”, the binding signal in experiment [1] turned out to be 3.62 z-score; in experiment [2] it was 4.31 z-score; in experiment [3] it was 2.64 z-score; in experiment [5], 1.77 z-score; in experiment [6] it was 2.33 z-score.
“CCGATTAACATCAGAAAATACCATGATGTTAATCGGGTCTTGATTCGCTTGACGCTGCTG”: the binding signal in experiment [1] is 1.12 z-score; in experiment [2] it was 1.7 z-score; in experiment [4], 3.11 z-score; in experiment [5] it was 1.58 z-score; in experiment [6] it was 1.63 z-score.
